Tau fluor cs = Counterscreen qHTS for Inhibitors of Tau Fibril Formation, Fluorescence Polarization | tau K18 P301L Alexa594 fluorescence, heparin fibrillization | Potency, µM (doses to about 57.7 µM) | hit rate 0.93% among 280,000 | AID 1463, 2008; note: nearly all actives have a fitted effect of over 55% in size
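Human tau K18 P301L (15 uM unlabeled, 0.24 uM Alexa 594-labeled) in 100 mM sodium acetate pH 7 with 20 uM heparin, 6 hr at 37 C. ThT 30 uM added, 1 hr ambient; Alexa 594 FP and total fluorescence read at 555/632 nm.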
TRb-SRC2 inh = qHTS for Inhibitors of the Interaction of Thyroid Hormone Receptor and Steroid Receptor Coregulator 2. TRbeta-SRC2 peptide binding, fluorescence polarization; receptor liganded with 1 µM T3. Potency, µM (series often up to 106 µM), hits mostly inhibitors. hit rate 0.065% among 280,000; note: nearly all actives have a fitted effect of over 50% in size
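Binding of a 20-amino-acid Texas Red SRC2 peptide (20 nM) to TRb ligand-binding domain (0.6 uM) with agonist T3 at 1 uM was followed by fluorescence polarization after a 5 hr room-temperature incubation.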
RGS12 GoLoco inh = qHTS Assay for Inhibitors of RGS12 GoLoco Motif Activity (Red Fluorophore) | Guanine nucleotide-binding protein G(i) subunit alpha-1 (Homo sapiens), P63096 | Gai1:RGS12 GoLoco peptide FP, rhodamine, 10 min | Potency, µM (highest dose often 61.6 µM), most hits filed as inhibitors | hit rate 0.44% among 230,000 | AID 880, 2007; active = well fitted inhibition curve with a large enough effect, not every such curve was filed as active; inactive = no such curve, though single readings can be large or run the other way; note: nearly all actives have a fitted effect of over 30% in size
Target sequence (P63096 whole entry, looked up): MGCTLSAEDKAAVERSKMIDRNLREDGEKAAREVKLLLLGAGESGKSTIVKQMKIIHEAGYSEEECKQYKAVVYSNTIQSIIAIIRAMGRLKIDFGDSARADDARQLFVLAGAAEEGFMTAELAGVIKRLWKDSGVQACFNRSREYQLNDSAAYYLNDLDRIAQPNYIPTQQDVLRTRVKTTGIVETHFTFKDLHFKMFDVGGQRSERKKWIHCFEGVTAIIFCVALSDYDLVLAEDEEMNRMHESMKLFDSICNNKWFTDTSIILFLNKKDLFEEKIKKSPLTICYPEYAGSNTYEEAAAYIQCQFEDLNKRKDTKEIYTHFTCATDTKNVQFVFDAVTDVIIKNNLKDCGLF
TR SRC2 fluor cs = Total Fluorescence Counterscreen for Inhibitors of the Interaction of Thyroid Hormone Receptor and Steroid Receptor Coregulator 2 | TRb/SRC2 Texas Red total fluorescence interference | Potency, µM (top dose mostly 106 µM) | hit rate 0.29% among 280,000; active = well fitted curve in either direction with a large enough effect; inconclusive = small, poorly fitted or top-dose-only effect
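Human TRb ligand-binding domain at 0.6 uM with 20 nM Texas Red SRC2 peptide in Tris buffer containing 1 uM T3 and 5% DMSO, incubated with compound 5 h at ambient temperature. Total fluorescence (555/632 nm) calculated as parallel + 2 × perpendicular.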
Tau fibril FP = qHTS for Inhibitors of Tau Fibril Formation, Fluorescence Polarization. Microtubule-associated protein tau (Homo sapiens), P10636. hit rate 0.39% among 280,000. K18 P301L tau heparin fibrillization, Alexa594 FP, 6 h. Potency, µM (highest dose often 57.7 µM), actives largely listed as inhibitors. AID 1468, 2008; note: nearly all actives have a fitted effect of over 55% in size
Target sequence (P10636 561-689 P618L limits assumed): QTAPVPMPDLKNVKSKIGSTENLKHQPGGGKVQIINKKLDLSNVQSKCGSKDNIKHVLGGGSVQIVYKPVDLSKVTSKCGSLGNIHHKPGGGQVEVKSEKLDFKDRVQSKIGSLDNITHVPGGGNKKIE
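Human tau K18 […] P301L fragment, 15 uM unlabeled plus 0.24 uM Alexa 594-labeled tau (final), with compound and 20 uM heparin in 100 mM sodium acetate pH 7; 6 hr at 37 C, then Alexa 594 FP read.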
Tau ThT inhib = qHTS for Inhibitors of Tau Fibril Formation, Thioflavin T Binding. Microtubule-associated protein tau (Homo sapiens), P10636. recombinant tau K18 P301L (four-repeat tau fragment), heparin-induced fibrillization, ThT fluorescence. Potency, µM (titrated, usually from 57.4 µM), usual class: inhibitors. hit rate 2.1% among 270,000. AID 1460, 2008; note: nearly all actives have a fitted effect of over 55% in size
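In this qHTS, human K18 P301L tau is incubated with compound and heparin for 6 hr at 37 C, and Thioflavin T fluorescence then reports fibril load.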
Of the large screens only hits and unclear results are named; the others gave an inactive call; [ ] = dose if it differs, or a comment. Rows were chosen to be rich in hits. Some 3.2% of all compounds tested hit in one or more screens of this group. Unless noted, calls come from the whole dose curve; as a rule, active = well fitted curve in the direction sought with a large enough effect; inconclusive = small, poorly fitted or top-dose-only effect, or another doubt; inactive = no such curve, though single readings can be large; an effect the other way counts as inactive or inconclusive.

COc1ccc2c(c1)C(=O)[C@@H](OC(=O)Nc1ccc(C)c(Br)c1)[C@H](c1ccc(OC)c(Br)c1)O2	none
CCOC(=O)N1CCc2c(sc3c2C(=O)NC(c2cc(OC)c(OC)c(OC)c2)N3)C1 (stereo unspecified)	Tau ThT inhib 15.8µM (no result: RGS12 GoLoco inh)
O=C(Nc1cccc(C(F)(F)F)c1)Nc1cccs1	Tau fluor cs 11µM[quencher], Tau fibril FP inconclusive, Tau ThT inhib inconclusive (no result: RGS12 GoLoco inh)
C[n+]1cnc(-c2ccccc2)cc1-c1ccccc1	RGS12 GoLoco inh 14.1µM
O=C(NC1=C(Nc2ccc(Cl)cc2)C(=O)c2ccccc2C1=O)c1ccccc1	Tau fluor cs inconclusive, Tau ThT inhib 18µM
O=C1C(Cl)=C(NCCCO)C(=O)c2ccccc21	Tau ThT inhib inconclusive
Cc1cc(O)c2c(c1)C(=O)c1cccc(O)c1C2=O	Tau ThT inhib inconclusive
O=C(Cc1ccc(Nc2nc3ccc(Br)cc3[nH]2)cc1)NCCc1cccs1	Tau fluor cs 15.8µM[quencher], Tau fibril FP inconclusive, Tau ThT inhib inconclusive
N=C1/C(=C\c2ccc(-c3cc(Cl)cc(Cl)c3)o2)C(=O)N=C2SC=C(c3ccccc3)N12	Tau ThT inhib 4µM
COc1cccc(CNc2cnc3ccccc3c2)c1O	Tau fluor cs inconclusive, Tau ThT inhib inconclusive
CC(=O)c1nn(-c2ccc(OC(F)(F)F)cc2)nc1Nc1ccc(C)cc1	none (no result: RGS12 GoLoco inh)
O=C(Nc1cccc(Cl)c1)c1cc(-c2ccc3c(c2)OCO3)on1	Tau fibril FP inconclusive, Tau ThT inhib inconclusive (no result: RGS12 GoLoco inh)
Cc1ccc(Oc2cc(NC(=O)CCCn3nc([N+](=O)[O-])cc3C)cc([N+](=O)[O-])c2)cc1	Tau fluor cs 10µM[quencher]
CCCCC/C=C\C=C\[C@H](O)CCCCCCCC(=O)O	none
CNC(=O)N(O)C1N(/N=C/c2cccnc2)C(=S)SC1(C)C (stereo unspecified)	none
O=C(COC(=O)C1CC(O)CN1S(=O)(=O)c1ccc(Cl)cc1)c1ccccc1Cl (stereo unspecified)	none
Cc1ccc(Nc2nc(CSc3nnnn3C)cs2)cc1	Tau fluor cs inconclusive, Tau ThT inhib inconclusive
COc1ccc(-c2nc3c(c4c2C[C@H](c2ccccc2)OC4)CN(S(=O)(=O)c2ccc(C#N)cc2)CC3)c(C)c1	none
C/C(=N\Nc1nc2ccccc2s1)c1ccc2c(c1)OCO2	Tau fluor cs inconclusive, Tau ThT inhib inconclusive
Nc1nonc1OCCN1CCN(c2ccc([N+](=O)[O-])c3cccnc23)CC1	Tau fluor cs inconclusive, Tau ThT inhib 18µM
CC1(C)CC(=O)C(CC2=C(O)CC(C)(C)CC2=O)=C(O)C1	Tau fibril FP 40µM, Tau ThT inhib 16µM
CS(=O)(=O)c1ccc(C(=O)NCCN2C(=O)S/C(=C\c3cccnc3)C2=O)cc1[N+](=O)[O-]	Tau fluor cs inconclusive, Tau fibril FP inconclusive, Tau ThT inhib 16µM
COc1cccc(NC(=O)NC2(C(F)(F)F)Oc3ccccc3O2)c1	Tau fluor cs 18µM[quencher], Tau ThT inhib inconclusive
COc1ccc(Nc2ncc(C(=O)Nc3ccc(F)cc3F)c3ccccc23)cc1	Tau fluor cs 11µM[quencher], Tau fibril FP inconclusive, Tau ThT inhib inconclusive (no result: RGS12 GoLoco inh)
CCOc1ccc(NS(=O)(=O)c2ccc3[nH]cc(C(=O)NCc4ccccc4)c(=O)c3c2)cc1	Tau fluor cs inconclusive, Tau fibril FP 3.5µM (no result: RGS12 GoLoco inh)
Cc1ccc(C=Nc2ccccc2C(N)=O)o1	none
CC1CC2(C)Oc3ccccc3C3OCC1(COC(=O)Nc1ccccc1)C(C)C32 (stereo unspecified)	none
C=CCOCC1CN2C(CCC(C)C2c2ccc(Br)cc2)C(=O)O1 (stereo unspecified)	none (no result: RGS12 GoLoco inh)
COc1ccc2c(c1)c(CC(=O)OCC(N)=O)c(C)n2C(=O)c1ccc(Cl)cc1	none

Bioassay records: PubChem, National Center for Advancing Translational Sciences (NCATS)
